Experimental data published in PubChem BioAssay (NCI).
About 79,000 compounds went through this panel and 15% of them were active in at least one assay; those are over-represented in the sample as a whole. Values without a mark were called inactive. Activity calls are given as the source filed them. Cut-off read from the data, not from the text of the source: active = growth inhibition above about 70%; inactive = the rest.

How the values were obtained:
[1] = NCI Yeast Anticancer Drug Screen. Data for the rad50 strain (AID 155);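 note: 0% = growth of vehicle-only cultures of the same strain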; conditions: S. cerevisiae rad50 strain growth inhibition; at 50.0 µM; hits give high values
Procedure, shortened: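 Readout: growth inhibition relative to vehicle-treated cultures. Compound exposure was carried out in a genetically defined yeast strain deficient in DNA damage repair.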

[2] = NCI Yeast Anticancer Drug Screen. Data for the mec2-1 strain (AID 157); conditions: S. cerevisiae mec2-1 strain, at 50.0 µM, hits give high values
Procedure, shortened: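 Test agents were screened against the mec2-1 yeast strain, with defined DNA repair or cell cycle alteration. Growth was scored as inhibition against vehicle-only controls.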

[3] = NCI Yeast Anticancer Drug Screen. Data for the sgs1 mgt1 strain (AID 161);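 note: 0% = growth of cultures given vehicle only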; conditions: S. cerevisiae sgs1 mgt1 strain, at 50.0 µM, hits give high values
Procedure, shortened: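 Inhibition of yeast growth, normalised to vehicle-treated controls, is reported for a strain bearing genetic alterations in DNA damage repair.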

[4] = NCI Yeast Anticancer Drug Screen. Data for the cln2 rad14 strain (AID 165);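 note: 0% = growth equal to vehicle treated cultures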; conditions: S. cerevisiae cln2 rad14 strain, at 50.0 µM, hits give high values
Procedure, shortened: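 Growth of compound-exposed yeast (cln2 rad14 genotype) measured and expressed as inhibition relative to vehicle.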

[5] = NCI Yeast Anticancer Drug Screen. Data for the bub3 strain (AID 167); conditions: S. cerevisiae bub3 mutant strain, at 50.0 µM, hits give high values
Procedure, shortened: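 Readout: yeast growth inhibition, expressed relative to vehicle-only wells. The test organism is a mutant strain from a panel with lesions in DNA repair or checkpoint genes.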

[6] = NCI Yeast Anticancer Drug Screen. Data for the mlh1 rad18 strain (AID 175); conditions: S. cerevisiae mlh1 rad18 strain growth inhibition; at 50.0 µM; hits give high values
Procedure, shortened: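 In this whole-cell yeast screen, a strain with altered DNA damage repair is challenged with compound, and its growth is measured against matched vehicle-treated controls.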

Row | SMILES | growth inhibition [1] | growth inhibition [2] | growth inhibition [3] | growth inhibition [4] | growth inhibition [5] | growth inhibition [6]
1 | CCC(CC)NNC(CC)CC | -1.8% | -0.6% | -8.05% | 5.35% | -16.3% | -8.25%
2 | Nc1nc(N)[n+]([O-])c(N)c1NCO | -4.85% | 2.9% | -40% | -50.8% | -14% | -25.3%
3 | CC(=O)N/C(=C\c1ccccc1)C(N)=O | 9.9% | 12.9% | 1.2% | 0.6% | 36% | 1.55%
4 | CC(=O)Nc1ccc2nc(/C=C/c3ccc(N(C)C)cc3)c(=O)oc2c1 | 38.5% | 18.6% | 25.5% | 16.7% | 20.1% | 29.9%
5 | CCCCCc1cc(C(=O)NN)c2ccccc2n1 | -29.7% | -25% | -12.6% | -15.8% | 33.1% | -12.8%
6 | CC[C@@]1(O)C[C@H](OC2CC(N(C)C)C(OC3CC(O)C(OC4CC(O)C(O)C(C)O4)C(C)O3)C(C)O2)c2c(cc3c(c2O)C(=O)c2c(O)ccc(O)c2C3=O)[C@H]1C(=O)OC (stereo not given in full) | -25.1% | -14.8% | -35% | 4.3% | 1.95% | 7.45%
7 | CCCCOC(=O)c1ccc(NC(=O)CCCN(CC)CC)cc1 | 5.5% | -2.3% | 0.85% | 13.2% | 14.4% | -5%
8 | CS/C(=N/N=C(\C)c1ccccn1)[Se][Se]/C(=N/N=C(\C)c1ccccn1)SC | 15.7% | -1% | 15.6% | 29.2% | -2.5% | 30.9%
9 | CC12CC(C/C1=N/O)C(C)(C)C2 (stereo not given) | -4.3% | 16.4% | 1.55% | 15.7% | -7.65% | 9.6%
10 | c1ccc(CN2CCCCC(Sc3ccccc3)CC2)cc1 (stereo not given) | 90.2% (active) | 93.8% (active) | 92.2% (active) | 90.5% (active) | 89.7% (active) | 90.9% (active)
11 | N#CC1=C(O)/C(=C\c2ccc(Cl)cc2)N=C1N | -28.3% | -14.3% | -7.8% | -13.9% | -6.2% | -3.35%
12 | Cn1c(=O)c2c(nc(N)n2C)n(C)c1=O | -16.8% | -8.35% | 5.8% | -30.2% | -33.6% | -20.4%
13 | COc1ccc2nc3c(=O)[nH]c(=O)nc-3n(CC(O)C(O)C(O)CO)c2c1 (stereo not given) | 24.9% | 6.9% | 16.1% | 25.3% | 10.9% | 34.2%
14 | C[Si]1(C)CC[Si](C)(C)OS(=O)(=O)O1 | 8.2% | -8.35% | -4.75% | -49.8% | -9.05% | 3.6%
15 | CC(c1cccc2ccccc12)/[N+]([O-])=C/c1ccccc1 (stereo not given) | -11.6% | -27.9% | -32.7% | 2.1% | -37.4% | -11.7%
16 | CC(C)(C)c1cc(/C=C/c2cc(/C=C/c3cc(C(C)(C)C)c(O)c(C(C)(C)C)c3)c([N+](=O)[O-])cc2[N+](=O)[O-])cc(C(C)(C)C)c1O | 20.2% | -0.15% | 1.85% | -45.7% | 3.65% | 5.8%
17 | CC(C)C(N=Cc1ccccc1O)C(=O)O (stereo not given) | -8.35% | -21.9% | -10.2% | -5.75% | -47.9% | -4.3%
18 | COc1ccc(C=Nc2c(O)ccc3c2CCCC3)cc1OC | 9.55% | 4.7% | -6.1% | -49.3% | 1.95% | 14.9%
19 | Cc1c2cccc(Br)c2c[n+]2ccccc12 | 20.9% | 18.4% | 39% | -21.4% | 1.3% | 31.1%
20 | C/C(=N\N)c1ccc(Cl)cc1O | 7.45% | -34.2% | 7.2% | 4.25% | 3.5% | 16%

Row | SMILES | growth inhibition [1] | growth inhibition [2] | growth inhibition [3] | growth inhibition [4] | growth inhibition [5] | growth inhibition [6]
21 | CC(C)OC(=O)C(C)(OC(=O)c1ccccc1)c1ccccc1 (stereo not given) | 5.35% | -14.8% | 4.35% | -13.1% | 19.1% | 14.3%
22 | O=C(O)CC(C(=O)O)c1ccccc1[N+](=O)[O-] (stereo not given) | -26.9% | -3.8% | -24.2% | -32.5% | -1.1% | -7.8%
23 | CN1C(c2ccccc2)=C(C#N)C(=O)CC(c2cccs2)N1C (stereo not given) | -8% | 7.45% | 33.6% | -1.5% | 8.15% | 8.25%
24 | COc1ccc2c(Cc3ccccc3O)cncc2c1O | 0.9% | 2.25% | -4.75% | -3.5% | -5.9% | 14.8%
25 | COc1ccc([Se][Se]c2ccc(OC)cc2NC(C)=O)c(NC(C)=O)c1 | 19.8% | -6.8% | 18.1% | 16.1% | 27.9% | 7.15%
26 | c1ccc(CNc2ccccc2)cc1 | 3.6% | -29.5% | -24.4% | 12.1% | -18.9% | -2.1%
27 | CCOC(=O)C/C(C)=N\NS(=O)(=O)c1ccc([N+](=O)[O-])cc1 | 3.05% | -16.5% | 8.85% | -30.1% | 8% | 2.45%
28 | Cc1ccc(N=Nc2ccc(N(C)C)cc2)cc1 | 18.6% | -8.05% | -16.6% | -51.6% | -6.2% | 14.7%
29 | O=[N+]([O-])c1cccc(N=Cc2ccc(Cl)cc2)c1 | -29.9% | -17.8% | -62.5% | -0.7% | -0.05% | -11.1%
30 | O=C(O)C12CCCC(CCC1)C2 | -2.2% | 1.05% | -3.8% | -4.35% | -0.2% | -0.55%
31 | OCC(CN1CCCCC1)(CN1CCCCC1)CN1CCCCC1 | -47.8% | -68.7% | -14.6% | -7.05% | -5.2% | -32.4%
32 | CCOC(=O)Sc1nccn1C | 8.05% | -19.2% | 3.25% | -4.7% | -13.2% | -0.45%
33 | Cc1cc(OCCCC[N+](C)(C)Cc2ccc(Br)o2)c(C(C)C)cc1Cl | 99.5% (active) | 99.5% (active) | 99.2% (active) | 99.3% (active) | 99.2% (active) | 99.3% (active)
34 | N#CC1(c2ccccc2)OC1(C#N)c1ccccc1 (stereo not given) | 3.1% | -14.6% | -4.8% | -22.2% | -11.2% | -7.6%
35 | CCOC(=O)C(C)(C)Oc1ccc2c(=O)cc(-c3ccc(Cl)cc3)oc2c1 | -19.6% | -20.1% | -30.3% | -14.5% | -38.9% | -29.4%
36 | COc1cc(CC(=O)c2ccc3c(c2)OCO3)cc(OC)c1OC | -9.95% | -5.15% | -8.95% | -15.5% | 4.75% | -25.3%
37 | O=C(O)C1=C/C(=C\C=[N+]2c3cc(O)c(OC4OC(CO)C(O)C(O)C4O)cc3CC2C(=O)[O-])CC(C(=O)O)N1 (stereo not given) | -10.4% | -3.75% | 12.2% | -26.1% | 5.8% | 6%
38 | O=C(c1ccccc1)n1c2ccccc2c2ccccc21 | 9.55% | -3.3% | 17.6% | -1% | 26.2% | 26.2%
39 | CCCCCCCCCCCCCCCCOc1ccc2ccccc2c1 | 4.15% | -6.25% | 14.9% | -56.4% | 10.2% | 29.2%
40 | Cn1nnc2c(C(N)=O)ncn2c1=O | -11.4% | -18.5% | -28.5% | -25.2% | -26.6% | -77%
